Measurements as given in PubChem BioAssay (Tox21).
Inconclusive results are not listed. A call without a number means that no potency is given here. Some structures have more than one record in an assay (separate samples or runs), and their calls can disagree. Values without a mark were called inactive. The source made the active and inactive calls. Unless noted, calls come from the whole dose curve; as a rule, active = well fitted curve in the direction sought with a large enough effect in the repeat runs; inconclusive = weak or mixed curves; inactive = no such curve, though single readings can be large; an effect the other way counts as inactive or inconclusive.

What was measured:
[1] = qHTS assay to identify small molecule agonists of the RXR signaling pathway - cell viability counter screen (AID 1159529);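 note: HEK 293T cells carrying an RXR-alpha UAS beta-lactamase reporter; nearly all actives have a fitted effect of over 50% in size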
In short: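 Tox21 10K compounds were tested for cytotoxicity against GeneBLAzer RXR-alpha HEK 293T cells grown in 2% charcoal-stripped FBS. Exposure lasted 16 hr at 37 C, 5% CO2; viability read by CellTiter-Glo luminescence.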

[2] = qHTS assay to identify small molecule antagonists of the retinoid acid receptor (RAR) signaling pathway - cell viability counter screen (AID 1159551); note: nearly all actives have a fitted effect of over 35% in size
In short: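 Cytotoxicity counter screen: ATP content quantified by CellTiter-Glo luminescence in C3RL4 cells treated 6 hr at 37 C with compound and retinol (1 uM final). Cells plated at 1,000/well and cultured overnight before dosing.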

[3] = qHTS assay to identify small molecule antagonists of the retinoic acid receptor (RAR) signaling pathway (AID 1159552; note: nearly all actives have a fitted effect of over 50% in size)
In short: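 Overnight-plated C3RL4 reporter cells get compound, then retinol to 1 uM final; plates sit 6 hr at 37 C, 5% CO2. A luciferase reagent is added and light output recorded after 30 min at room temperature.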

[4] = qHTS assay to identify small molecule agonists of the retinoic acid receptor (RAR) signaling pathway (AID 1159553); conditions: C3RL4 RARE luciferase reporter, agonist, 6 h
In short: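 Luminescence was measured 30 min after luciferase reagent addition at room temperature. Before that, C3RL4 reporter cells (1,000 per well, plated overnight) were treated with compound for 6 hr at 37 C and 5% CO2.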

[5] = qHTS assay to identify small molecule antagonists of the estrogen related receptor (ERR) signaling pathway - cell viability counter screen (AID 1224818);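 note: viability measured after 17.5 h of compound exposure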
In short: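 Cytotoxicity counter screen: fluorescence from CellTiter-Fluor, added after 17.5 h compound exposure at 37 C and read 30 min later. ERR cell line seeded at 2,000 cells/well, preincubated 6 h before dosing.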

[6] = qHTS assay to identify small molecule antagonists of the estrogen related receptor (ERR) signaling pathway (AID 1224819;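 note: luminescence from an ERR-driven luciferase reporter measured with One-Glo reagent; nearly all actives have a fitted effect of over 50% in size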)
In short: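 LOPAC library screened for antagonism as reduced One-Glo luminescence in ERR reporter cells (2,000/well). Compounds were added after 6 h pre-incubation and left 18 h at 37C; reading followed a 30 min room-temperature reagent step.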

[7] = qHTS assay to identify small molecule agonists of the estrogen related receptor (ERR) signaling pathway (AID 1224820)
In short: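 An ERR cell line provided by NTP was seeded at 2,000 cells per well and allowed to settle for 6 h before compounds in DMSO were added. After 18 h at 37 C, luciferase activity was measured by One-Glo luminescence.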

[8] = test system: estrogen-related receptor alpha (ERRalpha) with PGC-1alpha coactivator, human; test: qHTS assay to identify small molecule antagonists of the estrogen related receptor signaling pathway with the pleiotropic PPARgamma coactivator (PGC) (AID 1224821; calls by dose curve;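 note: lower luminescence signal means antagonism of PGC/ERR signalling; nearly all actives have a fitted effect of over 50% in size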)
In short: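 A PGC/ERR cell line supplied by NTP is seeded, allowed 6 h at 37 C, and treated with test compounds in DMSO for 18 h. Signal is then measured as luciferase luminescence using One-Glo.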

[9] = qHTS assay to identify small molecule antagonists of the estrogen related receptor signaling pathway with the pleiotropic PPARgamma coactivator (PGC) cell viability counter screen (AID 1224822)
In short: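 Viability counter-screen read by fluorescence intensity after 30 min with CellTiter-Fluor at 37 C; PGC/ERR reporter cells were exposed to compounds for 17.5 h at 37 C following a 6 h preincubation.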

[10] = qHTS assay to identify small molecule agonists of the estrogen related receptor signaling pathway with the pleiotropic PPARgamma coactivator (PGC) (AID 1224823)
In short: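 Compounds dissolved in DMSO are added by pin tool to PGC/ERR cells that have settled for 6 h, and incubation continues 18 h at 37 C. Reporter output is measured as One-Glo luminescence.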

[11] = qHTS assay to identify small molecule antagonists of the estrogen related receptor (ERR) signaling pathway from Tox21 library - cell viability counter screen (AID 1224834); note: nearly all actives have a fitted effect of over 30% in size
In short: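 CellTiter-Fluor fluorescence, read after 30 min at 37 C, measures viability of ERR cells. Cells plated at 2,000/well and incubated 6 h before pin-tool compound addition, then exposed 17.5 hours at 37 C.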

[12] = biological target: Luciferin 4-monooxygenase (Photinus pyralis) (UniProt P08659); test: qHTS assay to identify small molecule inhibitors of firefly luciferase (AID 1224835); note: nearly all actives have a fitted effect of over 25% in size
Sequence of Luciferin 4-monooxygenase (Photinus pyralis) (P08659 whole entry, looked up): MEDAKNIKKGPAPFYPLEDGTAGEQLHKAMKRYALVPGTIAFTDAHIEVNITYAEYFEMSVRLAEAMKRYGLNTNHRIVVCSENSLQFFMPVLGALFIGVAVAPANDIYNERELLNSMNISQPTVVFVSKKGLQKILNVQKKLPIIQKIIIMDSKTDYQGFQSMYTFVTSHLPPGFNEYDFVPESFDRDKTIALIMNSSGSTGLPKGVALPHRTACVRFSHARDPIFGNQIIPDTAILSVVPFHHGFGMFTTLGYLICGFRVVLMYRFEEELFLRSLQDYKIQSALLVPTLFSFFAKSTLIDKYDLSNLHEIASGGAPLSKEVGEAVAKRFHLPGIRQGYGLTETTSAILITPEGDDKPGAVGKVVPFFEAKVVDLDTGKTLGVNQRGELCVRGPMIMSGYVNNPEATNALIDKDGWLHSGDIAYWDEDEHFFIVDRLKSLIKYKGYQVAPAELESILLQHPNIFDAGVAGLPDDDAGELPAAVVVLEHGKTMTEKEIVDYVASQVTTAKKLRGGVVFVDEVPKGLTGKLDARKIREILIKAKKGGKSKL
In short: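 Quantitative HTS format; KM concentrations of both substrates. Purified P. pyralis FLuc activity quantified from luminescence images.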

[13] = qHTS assay to identify small molecule agonists of the constitutive androstane receptor (CAR) signaling pathway - cell viability counter screen (AID 1224836); note: nearly all actives have a fitted effect of over 45% in size
In short: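 Fluorescence from CellTiter-Fluor indicates live cells after 23 h exposure. The human hepatoma line expresses hCAR and a CYP2B6-2.2kb reporter. Incubation medium contains 0.75 uM PK11195 (final).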

[14] = qHTS assay to identify small molecule antagonists of the constitutive androstane receptor (CAR) signaling pathway - cell viability counter screen (AID 1224837); note: nearly all actives have a fitted effect of over 45% in size
In short: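 Cytotoxicity counter-screen: CellTiter-Fluor fluorescence after 23 h compound exposure (15-point qHTS) in double-stable HepG2-CYP2B6-hCAR cells, with 50 nM CITCO added.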

[15] = biological target: Nuclear receptor subfamily 1 group I member 3 (Homo sapiens) (UniProt Q14994); test: qHTS assay to identify small molecule antagonists of the constitutive androstane receptor (CAR) signaling pathway (AID 1224838);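 note: HepG2 cells stably expressing hCAR with CYP2B6 luciferase reporter stimulated by CITCO; nearly all actives have a fitted effect of over 40% in size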
Sequence of Nuclear receptor subfamily 1 group I member 3 (Homo sapiens) (Q14994 whole entry, looked up): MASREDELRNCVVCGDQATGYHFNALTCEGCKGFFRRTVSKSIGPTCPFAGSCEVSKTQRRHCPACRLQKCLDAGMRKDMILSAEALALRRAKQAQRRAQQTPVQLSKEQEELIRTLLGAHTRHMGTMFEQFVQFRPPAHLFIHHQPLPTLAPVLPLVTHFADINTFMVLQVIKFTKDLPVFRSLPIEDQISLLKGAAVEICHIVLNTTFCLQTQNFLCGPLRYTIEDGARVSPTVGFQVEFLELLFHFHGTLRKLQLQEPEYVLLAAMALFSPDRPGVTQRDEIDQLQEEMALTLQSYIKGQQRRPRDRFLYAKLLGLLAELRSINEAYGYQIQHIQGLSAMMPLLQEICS
In short: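 Antagonism measured as luciferase signal (ONE-Glo, 30 min, room temperature) in CAR-stimulated cells: HepG2-CYP2B6-hCAR double-stable line exposed 24 hr at 37 C to compound in a 15-point series plus 50 nM CITCO.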

[16] = biological target: Nuclear receptor subfamily 1 group I member 3 (Homo sapiens) (UniProt Q14994); test: qHTS assay to identify small molecule agonists of the constitutive androstane receptor (CAR) signaling pathway (AID 1224839);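 note: HepG2 cells stably carrying human CAR and a CYP2B6 luciferase reporter; nearly all actives have a fitted effect of over 15% in size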
In short: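 Stable hCAR/CYP2B6-2.2kb HepG2 line in DMEM with 10% FBS; compounds (15 concentrations) and 0.75 uM PK11195 final, 24 h at 37 C/5% CO2, then ONE-Glo luminescence after 30 min.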

[17] = qHTS assay to identify small molecule antagonists of the estrogen related receptor signaling pathway with the pleiotropic PPARgamma coactivator (PGC) from Tox21 10K library - cell viability counter screen (AID 1224840; active = well fitted cell-killing curve with a large enough effect in the repeat runs, not every such curve was filed as active; note: nearly all actives have a fitted effect of over 40% in size)
In short: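 Counter-screen for cytotoxicity: after 17.5 h compound exposure at 37 C, CellTiter-Fluor reagent added to PGC/ERR cells for 30 min and fluorescence read. Cells were seeded at 2,000 per well 6 h before dosing.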

[18] = biological target: Thyrotropin receptor (Homo sapiens) (UniProt P16473); test: qHTS assay to identify small molecule agonists of the thyroid stimulating hormone receptor (TSHR) signaling pathway (AID 1224843; calls by dose curve; note: nearly all actives have a fitted effect of over 45% in size)
Sequence of Thyrotropin receptor (Homo sapiens) (P16473 whole entry, looked up): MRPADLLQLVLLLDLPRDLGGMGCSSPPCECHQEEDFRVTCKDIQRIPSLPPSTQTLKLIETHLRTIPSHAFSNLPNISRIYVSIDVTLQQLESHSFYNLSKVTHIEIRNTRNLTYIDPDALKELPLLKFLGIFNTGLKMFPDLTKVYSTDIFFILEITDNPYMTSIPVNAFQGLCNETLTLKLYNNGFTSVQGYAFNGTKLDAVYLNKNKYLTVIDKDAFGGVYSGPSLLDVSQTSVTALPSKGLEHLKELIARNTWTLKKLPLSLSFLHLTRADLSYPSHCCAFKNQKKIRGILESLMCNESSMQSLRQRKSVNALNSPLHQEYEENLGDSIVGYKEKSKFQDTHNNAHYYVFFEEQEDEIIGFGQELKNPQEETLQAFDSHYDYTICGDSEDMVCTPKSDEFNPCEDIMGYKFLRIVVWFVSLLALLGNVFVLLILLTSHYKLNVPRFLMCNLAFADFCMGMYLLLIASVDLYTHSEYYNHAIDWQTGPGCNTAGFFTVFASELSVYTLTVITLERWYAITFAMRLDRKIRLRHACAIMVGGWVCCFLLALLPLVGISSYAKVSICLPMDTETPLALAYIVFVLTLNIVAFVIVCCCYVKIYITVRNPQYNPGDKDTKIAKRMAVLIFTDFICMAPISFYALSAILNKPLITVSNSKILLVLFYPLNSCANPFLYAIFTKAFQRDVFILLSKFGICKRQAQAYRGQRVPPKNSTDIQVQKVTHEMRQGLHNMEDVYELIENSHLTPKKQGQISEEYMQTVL
In short: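 Compounds are titrated over 15 concentrations, in triplicate, onto TSHR-HEK293 cells seeded at 800/well. Plates sit 30 min at room temperature before cAMP-d2 and anti-cAMP cryptate are added; signal is read after a further hour.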

[19] = activation: at 73.3 µM (top of the series) unless noted

Compound | Potency [1] | Potency [2] | Potency [3] | Potency [4, 19] | outcome [5] | Potency [6] | outcome [7] | Potency [8] | Potency [9] | outcome [10] | Potency [11] | Potency [12] | Potency [13] | Potency [14] | Potency [15] | Potency [16] | Potency [17] | Potency [18] | activation [4, 19] | activation ([4]; at 73.3 µM (top of the series))
CN=C(NC#N)NCCSCc1nc[nH]c1C | inactive | inactive | inactive | inactive | inactive | inactive | inactive | inactive | inactive | inactive | inactive | inactive | inactive | inactive | inactive | inactive | inactive | inactive | – | –
Cc1cc(C)cc(O)c1 | inactive | inactive | inactive | inactive | – | – | – | – | – | – | inactive | inactive | inactive | inactive | inactive | inactive | inactive | – | – | –
COc1ccccc1[N+](=O)[O-] | inactive | inactive | inactive | inactive | – | – | – | – | – | – | inactive | inactive | inactive | inactive | inactive | inactive | inactive | – | – | –
OC1CCCCC1 | inactive | inactive | inactive | inactive | – | – | – | – | – | – | inactive | inactive | inactive | inactive | inactive | inactive | inactive | – | – | –
Nc1cccc(N)n1 | inactive | inactive | inactive | inactive | – | – | – | – | – | – | inactive | inactive | inactive | inactive | inactive | inactive | inactive | – | – | –
Cc1cc(C)c(O)c(C)c1 | inactive | inactive | inactive | inactive | – | – | – | – | – | – | inactive | inactive | inactive | inactive | inactive | inactive | inactive | – | – | –
CN1CCCC1=O | inactive | inactive | inactive | – | – | – | – | – | – | – | – | inactive | inactive | inactive | – | – | inactive | – | -0.377% [at 94.8 µM] (active) | 0.131%
C=CC(C)(C)C | inactive | inactive | inactive | inactive | – | – | – | – | – | – | inactive | inactive | inactive | inactive | inactive | inactive | inactive | – | – | –
O=C1C(N(CO)C(=O)NCO)N(CO)C(=O)N1CO (configuration not stated) | inactive | inactive | inactive | inactive | – | – | – | – | – | – | inactive | inactive | inactive | inactive | inactive | inactive | inactive | inactive | – | –
Cc1ccc(C)c(S(=O)(=O)O)c1 | inactive | inactive | inactive | inactive | – | – | – | – | – | – | inactive | inactive | inactive | inactive | inactive | inactive | inactive | inactive | – | –
